# Measured values from PubChem BioAssay (EPA / NIEHS).
# Results filed as inconclusive are left out. Calls of active or inactive are those of the source. The calls were made as follows, unless noted: active = hit-call score of the fitted dose curve at least 0.9, where 1 is the maximum; inactive = score below 0.9.
# Assays:
# [1] = read-out: TIMP1, TIMP1 (gene 7076); assay: LTEA_HepaRG_TIMP1: Life Technologies and Expression Analysis (LTEA) Assay for TIMP1 using HepaRG (AID 2283534); settings: mRNA level, 48 h; actives raise or lower the signal
# How it was run: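 Bidirectional change in TIMP1 transcript versus 0.5% DMSO, measured by TaqMan qRT-PCR with three housekeeping genes for normalization. HepaRG human liver cells dosed 48 h in duplicate, top concentration 100 uM with half-log dilutions.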
# [2] = read-out: Tumor necrosis factor receptor 1 (TNFRSF1A), TNFRSF1A (gene 7132); assay: LTEA_HepaRG_TNFRSF1A: Life Technologies and Expression Analysis (LTEA) Assay for Tumor necrosis factor receptor 1 (TNFRSF1A) using HepaRG (AID 2283535); settings: mRNA level, 48 h; actives raise or lower the signal
# How it was run: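 mRNA measured by qRT-PCR (TaqMan, Fluidigm arrays) against ACTB/GAPDH/POLR2A housekeepers after 48 h chemical exposure of HepaRG cells. Top concentration 100 uM, half-log 8-point series, duplicates; vehicle 0.5% DMSO, both fit directions.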
# [3] = read-out: Thyroid Hormone Responsive (THRSP), THRSP (gene 7069); assay: LTEA_HepaRG_THRSP: Life Technologies and Expression Analysis (LTEA) Assay for Thyroid Hormone Responsive (THRSP) using HepaRG (AID 2283536); settings: mRNA level, 48 h; actives raise or lower the signal
# How it was run: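 THRSP transcript quantified by Fluidigm qRT-PCR against three housekeeping genes after 48 h chemical exposure of HepaRG cells in serum-free induction medium; eight-point half-log series, top 100 uM, 0.5% DMSO vehicle, duplicate wells.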
# [4] = read-out: Cellular tumor antigen p53 (Homo sapiens) (UniProt P04637); assay: LTEA_HepaRG_TP53: Life Technologies and Expression Analysis (LTEA) Assay for Tumor Protein P53 (TP53) using HepaRG (AID 2283537); settings: mRNA level, 48 h; actives raise or lower the signal
# How it was run: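 Gain or loss of TP53 mRNA signal is scored relative to 0.5% DMSO after 48 h chemical treatment of HepaRG liver cells, tested in duplicate at eight half-log concentrations up to 100 uM.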
# [5] = read-out: UDP glucuronosyltransferase (UGT1A1), UGT1A1 (gene 54658); assay: LTEA_HepaRG_UGT1A1: Life Technologies and Expression Analysis (LTEA) Assay for UDP glucuronosyltransferase (UGT1A1) using HepaRG (AID 2283538); settings: mRNA level, 48 h; actives raise or lower the signal
# How it was run: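 HepaRG, 48 h chemical exposure (top 100 uM, half-log 8-pt, 0.5% DMSO vehicle), duplicate wells; qRT-PCR (TaqMan, Fluidigm array) for UGT1A1 mRNA, housekeeping-normalized; bidirectional curve fit vs DMSO baseline.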
# [6] = read-out: UDP glucuronosyltransferase (UGT1A6), UGT1A6 (gene 54578); assay: LTEA_HepaRG_UGT1A6: Life Technologies and Expression Analysis (LTEA) Assay for UDP glucuronosyltransferase (UGT1A6) using HepaRG (AID 2283539); settings: mRNA level, 48 h; actives raise or lower the signal
# How it was run: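 Expression was quantified by TaqMan qRT-PCR on Fluidigm arrays with ACTB/GAPDH/POLR2A normalization and bidirectional fitting against 0.5% DMSO. HepaRG cells (~100,000/well) were treated in duplicate for 48 h at eight half-log concentrations up to 100 uM in serum-free induction medium.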
# [7] = read-out: X-box binding protein 1 (XBP1), XBP1 (gene 7494); assay: LTEA_HepaRG_XBP1: Life Technologies and Expression Analysis (LTEA) Assay for X-box binding protein 1 (XBP1) using HepaRG (AID 2283540); settings: mRNA level, 48 h; actives raise or lower the signal
# How it was run: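 XBP1 transcript by qRT-PCR (housekeeping-normalized: ACTB, GAPDH, POLR2A) after 48 h chemical treatment of HepaRG cells, 8-point half-log series topping at 100 uM, vehicle 0.5% DMSO. Gain and loss of signal fitted relative to DMSO.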
# [8] = LTEA_HepaRG_LDH_cytotoxicity: Cytotoxicity Assessment in the Life Technologies and Expression Analysis (LTEA) Assay (AID 2283563; active = hit-call score of the fitted dose curve at least 0.9, where 1 is the maximum;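 as to AC50: LDH activity released into spent culture medium as a marker of cell death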)
# How it was run: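 LDH release into culture medium read after 48 h chemical treatment of HepaRG cells. Duplicate wells, eight-point half-log series topping at 100 uM, 0.5% DMSO vehicle and baseline.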
# [9] = ATG_XTT_Cytotoxicity: Cytotoxicity Assessment in the Attagene TRANS-FACTORIAL HepG2 Assay (AID 2283584; active = hit-call score of the fitted dose curve at least 0.9, where 1 is the maximum;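 as to AC50: cells exposed to compound for 24 h before reading; active means loss of viability signal versus DMSO baseline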)
# How it was run: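 Viability endpoint from XTT after 24 h chemical exposure of reporter-transfected human HepG2 liver cells; signal loss fitted relative to DMSO negative control.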
# [10] = TOX21_p53_BLA_p2_viability: Viability Assessment in the Tox21 HCT-116 p53 Agonism Beta-lactamase Assay, Phase 2 (AID 2283591; active = hit-call score of the fitted dose curve at least 0.9, where 1 is the maximum;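 also: compound exposure lasted 16 h at 37 °C; actives lower the ATP signal meaning cytotoxicity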)
# How it was run: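 Cytotoxicity readout: CellTiter-Glo ATP luminescence, 30 min at room temperature, after the beta-lactamase read. Cells were HCT116 exposed 16 h at 37C to compounds pin-transferred at 217-fold dilution from DMSO stocks.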
# Cellular tumor antigen p53 (Homo sapiens), sequence (P04637 whole entry, looked up): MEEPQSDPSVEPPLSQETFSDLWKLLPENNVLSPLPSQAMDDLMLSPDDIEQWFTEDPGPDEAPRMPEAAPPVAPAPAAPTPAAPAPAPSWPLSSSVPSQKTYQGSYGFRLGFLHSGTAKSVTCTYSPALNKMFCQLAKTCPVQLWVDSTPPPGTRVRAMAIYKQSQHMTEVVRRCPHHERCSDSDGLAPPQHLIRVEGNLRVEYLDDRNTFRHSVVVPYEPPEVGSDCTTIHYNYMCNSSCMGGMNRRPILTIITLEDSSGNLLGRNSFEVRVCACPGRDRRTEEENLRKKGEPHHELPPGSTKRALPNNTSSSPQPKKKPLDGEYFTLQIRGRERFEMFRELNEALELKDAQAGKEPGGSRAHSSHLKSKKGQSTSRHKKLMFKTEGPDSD
smiles,measurement,setting,value
CCCN(C1CCN(C(=O)C2CCNCC2)CC1)[C@@H]1CCc2ccc(OC)cc2C1,outcome,[1],inactive
same,outcome,[2],inactive
same,AC50,[3],80.1 µM (active)
same,outcome,[4],inactive
same,AC50,[5],69.3 µM (active)
same,AC50,[6],81 µM (active)
same,AC50,[7],28.2 µM (active)
same,AC50,[8],76.1 µM (active)
same,outcome,[9],inactive
same,outcome,[10],inactive
CCOC(=O)CC(CC(=O)OCC)(OC(C)=O)C(=O)OCC,outcome,[1],inactive
same,outcome,[2],inactive
same,outcome,[3],inactive
same,outcome,[4],inactive
same,outcome,[5],inactive
same,outcome,[6],inactive
same,outcome,[7],inactive
same,outcome,[8],inactive
same,outcome,[9],inactive
CC(C)c1cccc(C(C)C)c1N1C(=O)c2ccc(O)cc2C1=O,outcome,[1],inactive
same,outcome,[2],inactive
same,AC50,[3],90.2 µM (active)
same,outcome,[4],inactive
same,AC50,[5],10.8 µM (active)
same,outcome,[6],inactive
same,outcome,[7],inactive
same,outcome,[8],inactive
same,outcome,[9],inactive
same,AC50,[10],66.7 µM (active)
CC(C)=CCCC(C)=CC=O,outcome,[1],inactive
same,outcome,[2],inactive
same,outcome,[3],inactive
same,outcome,[4],inactive
same,outcome,[5],inactive
same,outcome,[6],inactive
same,outcome,[7],inactive
same,outcome,[8],inactive
same,outcome,[9],inactive
CNCc1ccc(NC(=O)c2c[nH]c3c2C(=O)CCC3)cc1,outcome,[1],inactive
same,outcome,[2],inactive
same,outcome,[3],inactive
same,outcome,[4],inactive
same,outcome,[5],inactive
same,outcome,[6],inactive
same,outcome,[7],inactive
same,outcome,[8],inactive
Clc1nc(Cl)c(Cl)c(Cl)c1Cl,outcome,[1],inactive
same,outcome,[2],inactive
same,outcome,[3],inactive
same,outcome,[4],inactive
same,outcome,[5],inactive
same,outcome,[6],inactive
same,outcome,[7],inactive
same,outcome,[8],inactive
same,outcome,[9],inactive
same,outcome,[10],inactive
O=c1[nH]c2ccc(S(=O)CCN3CCC(Cc4ccc(F)cc4)CC3)cc2o1 (stereo not given),outcome,[1],inactive
same,outcome,[2],inactive
same,AC50,[3],85.5 µM (active)
same,outcome,[4],inactive
same,outcome,[5],inactive
same,outcome,[6],inactive
same,outcome,[7],inactive
same,outcome,[8],inactive
On1ccccc1=S,outcome,[1],inactive
same,outcome,[2],inactive
same,outcome,[3],inactive
same,outcome,[4],inactive
same,outcome,[5],inactive
same,outcome,[6],inactive
same,outcome,[7],inactive
same,outcome,[8],inactive
same,outcome,[9],inactive
COc1ccc(/C=C/S(=O)(=O)NC(=O)c2ccc(C)cc2Cl)cc1,outcome,[1],inactive
same,outcome,[2],inactive
same,outcome,[3],inactive
same,outcome,[4],inactive
same,outcome,[5],inactive
same,outcome,[6],inactive
same,outcome,[7],inactive
same,outcome,[8],inactive
same,outcome,[9],inactive
same,outcome,[10],inactive
O=C1OC(=O)C2C3C=CC(C3)C12 (stereo not given),outcome,[1],inactive
same,outcome,[2],inactive
same,outcome,[3],inactive
same,outcome,[4],inactive
same,outcome,[5],inactive
same,outcome,[6],inactive
same,outcome,[7],inactive
same,outcome,[8],inactive
same,outcome,[9],inactive
same,outcome,[10],inactive
O=c1n(CC2CO2)c(=O)n(CC2CO2)c(=O)n1CC1CO1 (stereo not given),outcome,[1],inactive
same,outcome,[2],inactive
same,outcome,[3],inactive
same,AC50,[4],90.1 µM (active)
same,outcome,[5],inactive
same,outcome,[6],inactive
same,outcome,[7],inactive
same,outcome,[8],inactive
same,outcome,[9],inactive
same,outcome,[10],inactive
O=C(O)c1cccc(Oc2ccccc2)c1,outcome,[1],inactive
same,outcome,[2],inactive
same,outcome,[3],inactive
same,outcome,[4],inactive
same,outcome,[5],inactive
same,outcome,[6],inactive
same,outcome,[7],inactive
same,outcome,[8],inactive
same,outcome,[9],inactive
O=C(O)CCN(C1(C(=O)NO)CCCC1)S(=O)(=O)c1ccc(Oc2ccc(F)cc2)cc1,outcome,[1],inactive
same,outcome,[2],inactive
same,outcome,[3],inactive
same,outcome,[4],inactive
same,outcome,[5],inactive
same,outcome,[6],inactive
same,outcome,[7],inactive
same,outcome,[8],inactive
COCCOc1cc2cc(C(=O)NC3CCN(C(C)C)CC3)n(CC(=O)Nc3ccc(Cl)cn3)c2cn1,AC50,[1],18.2 µM (active)
same,outcome,[2],inactive
same,AC50,[3],51.5 µM (active)
same,outcome,[4],inactive
same,AC50,[5],82.2 µM (active)
same,outcome,[6],inactive
same,AC50,[7],12.1 µM (active)
same,AC50,[8],59.3 µM (active)
C=CCCCCCCCCC(=O)O,outcome,[1],inactive
same,outcome,[2],inactive
same,outcome,[3],inactive
same,outcome,[4],inactive
same,outcome,[5],inactive
same,outcome,[6],inactive
same,outcome,[7],inactive
same,outcome,[8],inactive
same,outcome,[9],inactive
same,outcome,[10],inactive
CC(C)=CCCC(C)CCO (stereo not given),outcome,[1],inactive
same,outcome,[2],inactive
same,outcome,[3],inactive
same,outcome,[4],inactive
same,outcome,[5],inactive
same,outcome,[6],inactive
same,outcome,[7],inactive
same,outcome,[8],inactive
same,outcome,[9],inactive
same,outcome,[10],inactive
Cc1c(-c2cccnc2)c2ccccc2n1CCCCC(=O)O,outcome,[1],inactive
same,outcome,[2],inactive
same,outcome,[3],inactive
same,outcome,[4],inactive
same,outcome,[5],inactive
same,outcome,[6],inactive
same,outcome,[7],inactive
same,outcome,[8],inactive
O=C(O)CC(O)C(=O)O (stereo not given),outcome,[1],inactive
same,outcome,[2],inactive
same,outcome,[3],inactive
same,outcome,[4],inactive
same,outcome,[5],inactive
same,outcome,[6],inactive
same,outcome,[7],inactive
same,outcome,[8],inactive
same,outcome,[9],inactive
same,outcome,[10],inactive
O=C(CCCCCCCCc1cccnc1)N1CCC(C=C(c2ccccc2)c2ccccc2)CC1,AC50,[1],78.7 µM (active)
same,AC50,[2],79.2 µM (active)
same,AC50,[3],18.8 µM (active)
same,AC50,[4],22.9 µM (active)
same,AC50,[5],32.9 µM (active)
same,AC50,[6],33.6 µM (active)
same,AC50,[7],30.9 µM (active)
same,AC50,[8],36.8 µM (active)
same,AC50,[9],33.8 µM (active)
same,AC50,[10],10 µM (active)
Cc1ccc(C)c(O)c1,outcome,[1],inactive
same,outcome,[2],inactive
same,outcome,[3],inactive
same,outcome,[4],inactive
same,outcome,[5],inactive
same,outcome,[6],inactive
same,outcome,[7],inactive
same,outcome,[8],inactive
same,outcome,[9],inactive
CCC(C)(C)C(=O)O[C@H]1C[C@@H](C)C=C2C=C[C@H](C)[C@H](CC[C@@H]3C[C@@H](O)CC(=O)O3)[C@H]21,outcome,[1],inactive
same,outcome,[2],inactive
same,AC50,[3],25.4 µM (active)
same,outcome,[4],inactive
same,outcome,[5],inactive
same,outcome,[6],inactive
same,outcome,[7],inactive
same,outcome,[8],inactive
same,outcome,[9],inactive
same,outcome,[10],inactive
CCOCCOCCOCCO,outcome,[1],inactive
same,outcome,[2],inactive
same,outcome,[3],inactive
same,outcome,[4],inactive
same,outcome,[5],inactive
same,outcome,[6],inactive
same,outcome,[7],inactive
same,outcome,[8],inactive
same,outcome,[9],inactive
same,outcome,[10],inactive
